Among the data in PubChem BioAssay AID504339 (National Center for Advancing Translational Sciences (NCATS), 2011) are Potency values, retold here.

The whole screen tested about 390,000 compounds, of which about 17,000 (4.4%) were called active. Entries that show only a call come without a potency. Roughly 8% stayed inconclusive and do not appear here. Calls come from the whole dose curve; as a rule, active = well fitted inhibition curve with a large enough effect; inconclusive = small, poorly fitted or top-dose-only effect; inactive = no such curve, though single readings can be large or run the other way. The full list was thinned out, with actives kept by preference.
Potency is the fitted concentration of half-maximal effect.

Chain of Lysine-specific demethylase 4A (Homo sapiens) (O75164 whole entry, looked up, the tested form may be a part): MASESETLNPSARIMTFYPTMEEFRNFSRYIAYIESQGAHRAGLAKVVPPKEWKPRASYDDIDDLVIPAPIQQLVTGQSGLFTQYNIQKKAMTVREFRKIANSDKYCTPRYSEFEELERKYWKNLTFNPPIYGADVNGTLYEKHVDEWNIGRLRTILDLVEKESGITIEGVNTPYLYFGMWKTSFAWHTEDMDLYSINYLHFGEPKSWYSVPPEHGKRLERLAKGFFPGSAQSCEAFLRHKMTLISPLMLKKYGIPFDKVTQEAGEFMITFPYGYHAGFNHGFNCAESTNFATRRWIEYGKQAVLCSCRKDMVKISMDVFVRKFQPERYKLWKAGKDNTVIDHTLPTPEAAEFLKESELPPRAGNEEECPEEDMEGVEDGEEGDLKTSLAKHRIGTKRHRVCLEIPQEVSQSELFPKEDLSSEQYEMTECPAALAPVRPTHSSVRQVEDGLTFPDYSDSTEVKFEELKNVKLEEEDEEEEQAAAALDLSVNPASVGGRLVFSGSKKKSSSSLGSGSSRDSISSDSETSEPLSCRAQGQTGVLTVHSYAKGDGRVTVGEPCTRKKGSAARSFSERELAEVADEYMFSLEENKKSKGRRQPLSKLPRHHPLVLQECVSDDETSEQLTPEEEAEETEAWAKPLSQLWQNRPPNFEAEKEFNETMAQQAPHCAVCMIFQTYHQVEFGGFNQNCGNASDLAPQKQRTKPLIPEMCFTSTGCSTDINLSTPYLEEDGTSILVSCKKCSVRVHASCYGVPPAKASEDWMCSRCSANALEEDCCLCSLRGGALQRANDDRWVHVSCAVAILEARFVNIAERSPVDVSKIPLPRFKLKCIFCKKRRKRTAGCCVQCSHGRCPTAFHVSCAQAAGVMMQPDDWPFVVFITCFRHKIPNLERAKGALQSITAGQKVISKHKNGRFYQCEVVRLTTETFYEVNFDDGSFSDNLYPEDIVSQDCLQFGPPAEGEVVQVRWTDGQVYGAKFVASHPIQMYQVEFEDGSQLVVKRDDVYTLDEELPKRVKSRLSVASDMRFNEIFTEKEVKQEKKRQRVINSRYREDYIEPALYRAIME

The test has as its target Lysine-specific demethylase 4A (Homo sapiens) (UniProt O75164). The experiment in a line: qHTS Assay for Inhibitors of JMJD2A-Tudor Domain. Note: nearly all actives have a fitted effect of over 50% in size. The settings on record: AlphaScreen JMJD2A-Tudor / H3K4me3 peptide binding; series mostly up to 114 µM. In general terms: qHTS replaces the single test concentration by a dilution series.
In the case of `COc1cc(C2C(C(=O)c3cccs3)=C(O)C(=O)N2CCN2CCOCC2)ccc1OCCC(C)C` (stereo not given), the Potency result was “inactive”.

Regarding `O=C(NCC(c1ccco1)S(=O)(=O)c1cccs1)c1ccc(F)cc1` (stereo not given), the Potency entry is “inactive”.

In the case of `CCOC(=O)c1ccc(NC(=O)c2csc3c2CCCCC3)cc1`, the Potency result was “inactive”.

For the molecule `COC(=O)c1nc(NC(=O)c2ccccc2)n[nH]1`, the Potency entry is “inactive”.

Turning to `COc1ccc(-c2cc(=O)c3c(O)cc(O[C@@H]4O[C@H](CO[C@@H]5O[C@@H](C)[C@H](O)[C@@H](O)[C@H]5O)[C@@H](O)[C@H](O)[C@H]4O)cc3o2)cc1O`, the Potency is 20 µM (active).

On to `Cc1cc(Cl)ccc1OCC(=O)N(Cc1ccc(N(C)C)cc1)C1CCS(=O)(=O)C1` (stereo not given), for which the Potency is 50.1 µM (active).

In the case of `Cc1[nH]n(-c2ccc([N+](=O)[O-])cc2)c(=O)c1C=NCCN1CCN(C(=O)c2ccccc2F)CC1`, the Potency entry is “inactive”.

Consider `Cc1ccccc1CNC(=O)CSc1nnc(C)c2c(C)n(-c3ccccc3)nc12`, for which the Potency result was “inactive”.

For `CCC(CO)Oc1cc(NCc2ccccc2)c2ncn(C3CCCC3)c2c1` (stereo not given), the Potency is 56.2 µM (active).

Turning to `Cc1ccccc1OCCSc1nc2ccc(NC(=O)c3ccco3)cc2s1`, the Potency entry was “inactive”.

On to `COC(=O)c1ccccc1NC(=O)c1cc(-c2ccccc2O)no1`, for which the Potency entry is “inactive”.

Turning to `Cn1ccc2cc(S(=O)(=O)N3CCCC(C(=O)NCc4ccccc4F)C3)ccc21` (stereo not given), the Potency entry is “inactive”.

For `CC(OC(=O)c1cc2ccccc2o1)C(=O)Nc1ccc(N2CCOCC2)cc1` (stereo not given), the Potency result was “inactive”.

On to `CC(C)c1cc(C(=O)O)n[nH]1`, for which the Potency is 28.2 µM (active).

As to `COc1ccc(-c2cc3ncccc3cn2)cc1`, the Potency result is “inactive”.

Turning to `Cn1c(=O)cc(OCC(=O)N2CCN(c3ccccc3)CC2)c2ccccc21`, the Potency result was “inactive”.

For `COc1cccc(NC(=O)c2ccc3nc(CCc4ccccc4)oc3c2)c1`, the Potency entry was “inactive”.

Turning to `CCC(CC)C(=O)N1CCN(c2cccc(C)c2C)CC1`, the Potency entry is “inactive”.

With `Cc1cc2nn(-c3ccc(Cl)cc3)nc2cc1NC(=O)C(C)C`, the Potency entry is “inactive”.

As for `Cc1ccc(-c2nn(-c3ccccc3)cc2/C=C2\SC(=S)N(CCCCCC(=O)O)C2=O)o1`, the Potency is 14.1 µM (active).

Take `Oc1ccc(Cl)cc1C1C=C(c2ccc3c(c2)OCO3)NC(c2ccc(F)c(Br)c2)N1` (stereo not given): the Potency result was “inactive”.

For the molecule `Cc1ccc(NC(=O)c2cc3cc(C)ccc3n2C)cc1`, the Potency result is “inactive”.

Turning to `COc1cc(Br)c(-c2sc(Nc3ccccc3)n[n+]2-c2ccccc2)cc1OC`, the Potency entry is “inactive”.

Turning to `Cc1nn(C(C)C(=O)NCCc2ccccc2)c(=O)c2c1sc1ccccc12` (stereo not given), the Potency result was “inactive”.

In the case of `COc1ccc(/C=C2/C(=O)OCc3cc(OC)c(OC)cc32)c(OC)c1`, the Potency entry was “inactive”.

Turning to `CCN(CC)c1ccc(NC(=O)CN2CCN(CC(=O)Nc3ccc(Cl)cc3)CC2)cc1`, the Potency is 44.7 µM (active).

On to `S=c1[nH]nc(-c2ccccc2)n1/N=C/c1c[nH]c2ccccc12`, for which the Potency was 89.1 µM (active).

In the case of `Cc1ccc(S(=O)(=O)c2cn(Cc3ccccc3)c3cc(N4CCCC4)c(F)cc3c2=O)c(C)c1`, the Potency result was “inactive”.

Take `COc1cccc2c1cc1c(=O)n(CC(=O)N3CCN(c4cccc(Cl)c4)CC3)nc(C)n12`: the Potency result is “inactive”.

As for `Cc1ccccc1Nc1nc(N)nc(CSc2nnc3ccccn23)n1`, the Potency result is “inactive”.

On to `Cc1ccc(-n2nc(CO)c(C(=O)NCCc3ccccc3)n2)cc1`, for which the Potency result was “inactive”.

In the case of `CCOc1ccc(Nc2nc3c(S(=O)(=O)c4cccc(Cl)c4)nnn3c3ccsc23)cc1`, the Potency entry is “inactive”.

As to `CCSc1nnc2c(n1)OC(c1ccc(OCC(=O)O)cc1)Nc1ccccc1-2` (stereo not given), the Potency result was “inactive”.

As to `Cc1cccc(Cn2c(CN3CCC(C(=O)NCc4ccccc4Cl)CC3)cc3ccccc32)c1`, the Potency entry was “inactive”.

Take `Cc1sc2ncn(CC(=O)N3CCN(c4ccc(F)cc4)CC3)c(=O)c2c1S(=O)(=O)N1CCN(c2ncccn2)CC1`: the Potency result was “inactive”.

`Cc1[nH]c2ccc(C(=O)N3CCN(C)CC3)cc2c1C`: the Potency is 50.1 µM (active).

As to `COc1ccc(-n2c(=O)c3ccccc3n(Cc3ccccc3Cl)c2=O)cc1`, the Potency result is “inactive”.

As for `COc1cc(C(=O)N2CCN(C(=O)COc3cccc(C)c3)CC2)cc(OC)c1OC`, the Potency result was “inactive”.

In the case of `CCN(CC)CCNC(=O)c1cc2c(=O)oc3ccc(C)cc3c2s1`, the Potency result is “inactive”.

Regarding `S=c1[nH]nc2c3c4c(sc3ncn12)CCCC4`, the Potency is 22.4 µM (active).

For `CCOc1ccc(NC(=O)c2cc(S(=O)(=O)N3CCCC3)c[nH]2)cc1`, the Potency entry is “inactive”.

For `COc1ccc(C2C(C(C)=O)=C(O)C(=O)N2c2nccs2)cc1` (stereo not given), the Potency entry is “inactive”.

Turning to `CCOc1ccc(C(=O)N(Cc2ccc(N(C)C)cc2)C2CCS(=O)(=O)C2)cc1` (stereo not given), the Potency result is “inactive”.

In the case of `CCC(CO)Oc1cc(NC(=O)c2ccc(Cl)cc2)c2ncn(C(C)C)c2c1` (stereo not given), the Potency entry was “inactive”.

For the molecule `COc1ccc(Nc2nc(-c3cccnc3)nc3ccccc23)cn1`, the Potency was 31.6 µM (active).

For `CCOC(=O)c1ccc(NC(=O)CCS(=O)(=O)c2ccc(C)cc2)cc1`, the Potency result was “inactive”.

Consider `COC(=O)CCNC(=O)c1ccc2[nH]c(C)c(C)c2c1`, for which the Potency entry was “inactive”.

`O=C(CSc1cn(CC(=O)N2CCOCC2)c2ccccc12)Nc1ccccc1`: the Potency entry is “inactive”.

With `Cc1ccccc1CN1C[C@@H]2C[C@@H](c3ccc4nsnc4c3)N3CCC[C@@]23C1=O`, the Potency entry is “inactive”.

Regarding `CCC(C)(C)n1nnnc1C(c1ccc(OC)c(OC)c1)N1CCN(C(=O)c2ccco2)CC1` (stereo not given), the Potency is 79.4 µM (active).

Take `CN(C)Cc1cn(-c2ccccc2)nc1-c1ccccc1`: the Potency result is “inactive”.

As to `CCCOc1ccc(-c2cccc(NS(=O)(=O)c3ccccc3)c2)nn1`, the Potency entry was “inactive”.

Turning to `COc1ccc(N2CCN(Cc3nc4c(c(=O)[nH]c(=O)n4C)n3Cc3ccc(Cl)cc3)CC2)cc1`, the Potency result is “inactive”.

With `C=C1CCN(Cc2ccc(OC)cc2)S(=O)(=O)c2ccccc21`, the Potency entry was “inactive”.

For `C#CCOCCOCCOCCNc1nc(N2CCN(C(=O)[C@H](CCCCN)n3cc([C@@H](N)C(C)CC)nn3)CC2)nc(N2CCN(C(=O)[C@H](Cc3ccc(O)cc3)n3cc([C@@H](N)C(C)CC)nn3)CC2)n1` (stereo not given in full), the Potency is 44.7 µM (active).

With `Cc1ccccc1CN1C[C@@H]2C[C@@H](c3cn(C)nc3-c3ccccc3)N3CCC[C@@]23C1=O`, the Potency was 63.1 µM (active).

Consider `O=C(COc1ccccc1[N+](=O)[O-])NC1CC1`, for which the Potency entry was “inactive”.

Turning to `Cc1cc(C)c(NC(=O)CN2CCCCCC2)c(C)c1`, the Potency result is “inactive”.

On to `CN(C)S(=O)(=O)c1ccc(C(=O)N(Cc2cccnc2)c2nc3c(F)cc(F)cc3s2)cc1`, for which the Potency result is “inactive”.

Take `C#CCOCCOCCOCCNc1nc(N2CCN(C(=O)CCCCCCCCCCNC(=O)[C@H](CCCCN)n3cc(C)nn3)CC2)nc(N2CCN(C(=O)CCCCCCCCCCNC(=O)[C@H](CO)n3cc(CCCSC)nn3)CC2)n1`: the Potency is 56.2 µM (active).

On to `Cc1ccc(CNC(=O)C2(C(F)(F)F)C/C(=C\CCO)CCCO2)o1` (stereo not given), for which the Potency entry is “inactive”.

In the case of `CN1C(=O)c2ccccc2Sc2ccc(NC(=O)Cc3ccc(Cl)cc3)cc21`, the Potency result is “inactive”.

As for `COc1cc(OC)c(C(=O)Nc2ccc(N(C)C)cc2)cc1OC`, the Potency was 79.4 µM (active).

Consider `COc1ccccc1CNC(=O)CCn1c(=O)c2ccccc2n(CC(=O)Nc2ccc(Br)cc2F)c1=O`, for which the Potency result is “inactive”.

`COCCN(Cc1ccco1)C(=O)Cn1ncc2c([nH]c3ccccc32)c1=O`: the Potency entry is “inactive”.

With `O=C(c1cccs1)c1cn(CCOc2ccc(Cl)cc2)c2ccccc12`, the Potency entry is “inactive”.

Turning to `CC(C)c1ccc(NC(=O)CN(C)S(=O)(=O)c2ccc3c(c2)c(=O)n(C)c(=O)n3C)cc1`, the Potency entry was “inactive”.

As for `COc1ccc(NC(=O)NC2CC3CCCC(C2)N3Cc2ccccc2)cc1` (stereo not given), the Potency entry is “inactive”.

As to `COc1ccccc1CNC(=O)Cn1nc(C)c2nn(-c3ccc(Cl)cc3)c(C)c2c1=O`, the Potency result was “inactive”.

Take `Cc1nc(Nc2ccc3c(c2)OCCO3)c2nnn(Cc3ccccc3Cl)c2n1`: the Potency result was “inactive”.

Regarding `CCOC(=O)c1c(S(=O)(=O)N2CCCC(C(=O)NCc3ccc(F)cc3)C2)c(C)n(CC)c1C` (stereo not given), the Potency result is “inactive”.

On to `CC(C)(C)C1C/C(=C/c2ccco2)C(=O)/C(=C/c2ccco2)C1` (stereo not given), for which the Potency is 31.6 µM (active).

For the molecule `Cc1ccc(S(=O)(=O)N/N=C\c2cc3c(cc2[N+](=O)[O-])OCO3)cc1`, the Potency entry is “inactive”.

With `Cc1ccc(NC(=S)NCCc2ccc(Cl)cc2)c(C)c1`, the Potency result was “inactive”.

As to `Cc1nc(COc2cccc(Cl)c2)sc1C(=O)/C=C/N(C)C`, the Potency entry was “inactive”.

On to `CN(C)CCOCCOc1ccc(Cl)c2ccccc12`, for which the Potency was 3.16 µM (active).

Regarding `Cn1c(CC2Sc3ccccc3NC2=O)nnc1SCC(=O)c1ccc(Cl)cc1` (stereo not given), the Potency was 25.1 µM (active).

For the molecule `Cc1ccc(-c2cc(C(F)(F)F)c(C#N)c(SCC(=O)Nc3ccccc3)n2)cc1`, the Potency entry is “inactive”.

`O=C(Cn1c(=O)n(Cc2ccccc2)c(=O)c2sc3ccccc3c21)Nc1ccccc1F`: the Potency entry is “inactive”.

For the molecule `Cc1noc(/C=C/N(C)C)c1S(=O)(=O)N1CCCC(C(=O)Nc2cccc(F)c2)C1` (stereo not given), the Potency entry is “inactive”.

For `CCOC(=O)NN1C(=O)c2ccccc2NC1c1cccc(O)c1` (stereo not given), the Potency entry is “inactive”.

As to `Cc1c(OC(C)C(=O)N[C@@H](Cc2ccccc2)C(=O)O)ccc2c3c(c(=O)oc12)CCCC3` (stereo not given in full), the Potency result was “inactive”.

Consider `CCN(CC)/[N+]([O-])=N/Oc1cc(O/[N+]([O-])=N/N2CCCC2CO)c([N+](=O)[O-])cc1[N+](=O)[O-]` (stereo not given), for which the Potency is 20 µM (active).

With `C#CCOc1ccc(C2CC(=O)Nc3c2c(C)nn3-c2nc(C)cc(C)n2)cc1` (stereo not given), the Potency result was “inactive”.

For the molecule `COC(=O)c1cc2occc2n1Cc1nc(-c2ccc(C)cc2)oc1C`, the Potency result was “inactive”.

For `Cc1ccccc1-c1nc2cc(NC(=O)c3cccc(OCCC(C)C)c3)ccc2o1`, the Potency entry was “inactive”.

On to `COc1ccc(C(=O)COC(=O)C(O)c2ccccc2)c(OC)c1` (stereo not given), for which the Potency entry was “inactive”.

For `COC(=O)c1sccc1S(=O)(=O)N(CC(=O)Nc1ccc(C)c(F)c1)c1ccc(C)c(C)c1`, the Potency entry is “inactive”.

`CC1(C)CC(=O)C=C(N2CCOCC2)C1`: the Potency entry was “inactive”.

With `CCCn1c(=N)c(C(=O)NCc2ccccc2)cc2c(=O)n3cccc(C)c3nc21`, the Potency result is “inactive”.

In the case of `COc1cccc(OC)c1C(=O)N1CCN(Cc2cccnc2)CC1`, the Potency was 5.01 µM (active).

For `O=c1cc(CCl)nc2scc(-c3ccccc3)n12`, the Potency entry was “inactive”.

Turning to `COc1ccc(CCC(=O)NCc2ccc3c(c2)CCN3C(=O)c2ccc(F)cc2)cc1`, the Potency result was “inactive”.

As to `O=C(CCn1c(=S)[nH]c2ccccc2c1=O)NCCCN1CCCC1=O`, the Potency is 17.8 µM (active).

With `Cc1ccc2oc3c(c(=O)c2c1)C(c1ccc(O)cc1)N(Cc1ccc2c(c1)OCO2)C3=O` (stereo not given), the Potency result was “inactive”.

Turning to `CCN(CC)CCC(c1cc(OC)c(OC)c(OC)c1)c1c(OC)cc(OC)c2c(-c3ccccc3)cc(=O)oc12` (stereo not given), the Potency result was “inactive”.

With `COc1ccc(N2CCN(S(=O)(=O)CCNC(=O)C(c3ccccc3)c3ccccc3)CC2)cc1`, the Potency result was “inactive”.

For the molecule `C[n+]1ccc(C(=O)NCc2ccccc2)cc1`, the Potency entry is “inactive”.

With `O=C(CN1C(=O)/C(=C\c2ccc(C(F)(F)F)cc2)Sc2ccccc21)NCc1ccco1`, the Potency entry is “inactive”.

In the case of `CCOc1ccc(CCNC(=O)c2c(C)oc3ncn(C)c(=O)c23)cc1`, the Potency entry is “inactive”.
